From PubChem BioAssay AID1159554 (Broad Institute, 2015)
Where “and” joins values, the source holds several entries; their conditions need not be identical. Equal entries are not always repeated. Screen size: about 94,000 compounds; about 2,100 (2.2%) were called active. Rule as the data show it: active = activity change below about -80%; inconclusive = no clear call, values can overlap the other calls; inactive = above that. For the sample, actives were picked, then their nearest neighbours and some compounds at random. Some compounds were tested as several samples or in several runs, with calls that do not always agree.

Experiment: Dd2 malaria parasite growth inhibition – SYBR Green fluorescence, single dose replicates, primary screen (AID 1159554)
Conditions: P. falciparum Dd2 growth, 72 h, at 10 µM, stronger effect = lower value

Compound	activity change
C[C@@H]1CCCCO[C@@H](CN(C)C(=O)Nc2cccc3ccccc23)[C@H](C)CN([C@H](C)CO)C(=O)c2cc(NC(=O)NC3CCCCC3)ccc2O1	-62.1% (inactive)
C[C@H]1CN([C@@H](C)CO)C(=O)c2cccc(NC(=O)c3ccc(-c4nccs4)cc3)c2O[C@H]1CN(C)Cc1ccc(C(=O)O)cc1	24% (inactive)
CC(C)NC(=O)Nc1ccc2c(c1)C(=O)N([C@@H](C)CO)C[C@@H](C)[C@H](CN(C)Cc1ccc(Cl)c(Cl)c1)OCCCC[C@H](C)O2	-77.6% (inactive)
COCC(=O)N1CC2(C1)[C@H](c1ccc(-c3cccc(F)c3)cc1)[C@@H](CO)N2C(=O)COC	11.2% (inactive)
C[C@@H]1CN([C@@H](C)CO)S(=O)(=O)c2ccc(-c3cccc(C#N)c3)cc2O[C@@H]1CN(C)Cc1cccc(F)c1	-39.8% (inactive)
Cc1cc(C(=O)Nc2cccc3c2O[C@@H](CN(C)Cc2ccc(C(=O)Nc4ccccc4N)cc2)[C@H](C)CN([C@@H](C)CO)C3=O)n(C)n1	-84.4% (active)
C[C@@H]1CCCCO[C@H](CN(C)C(=O)Nc2ccc(C(F)(F)F)cc2)[C@H](C)CN([C@H](C)CO)C(=O)c2cc(NC(=O)Nc3ccc(C(F)(F)F)cc3)ccc2O1	-80.3% (active)
O=C(C[C@@H]1C=C[C@H](NC(=O)Nc2ccccc2F)[C@@H](CO)O1)NCc1ccccc1	-0.106% (inactive)
CCCNC(=O)C[C@H]1CC[C@@H]2[C@H](COc3ccc(NC(=O)c4ccc(OC)cc4)cc3C(=O)N2C)O1	-22.5% (inactive)
Cc1ccc(S(=O)(=O)Nc2ccc3c(c2)CC(=O)N([C@@H](C)CO)C[C@H](C)[C@H](CN(C)Cc2ccccc2)O3)cc1	-4.27% (inactive)
CC(C)CC#Cc1ccc2c(c1)O[C@H](CN(C)Cc1ccccc1F)[C@@H](C)CN([C@@H](C)CO)S2(=O)=O	-84.7% (active)
C[C@@H]1CN([C@@H](C)CO)C(=O)c2cc(NC(=O)Nc3cccc4ccccc34)ccc2O[C@@H](C)CCCCO[C@@H]1CN(C)S(=O)(=O)c1ccc(Cl)cc1	-85.2% (active)
COc1ccc2c3c(n(C)c2c1)[C@H](CO)N(Cc1ccccc1Cl)CC31CN(C(=O)CN(C)C)C1	-83.6% (active)
CCC(=O)N(C)C[C@H]1Oc2ncc(C#CC(C)C)cc2C(=O)N([C@@H](C)CO)C[C@H]1C	34.1% (inactive)
COc1cccc(CNC(=O)C[C@@H]2C=C[C@@H](NC(=O)C3CCC3)[C@@H](CO)O2)c1	37.9% (inactive)
COc1ccc2c3c(n(C)c2c1)[C@H](CO)N(CC1CCCCC1)CC31CCN(Cc2nccs2)CC1	-91% (active)
CO[C@H](CN(C)C(=O)c1ccc2c(c1)OCO2)[C@H](C)CN([C@@H](C)CO)S(=O)(=O)c1ccc(Cl)cc1	10.7% (inactive)
CCC(=O)Nc1ccc2c(c1)C(=O)N(C)C[C@H](OC)[C@H](C)CN(Cc1ccccc1F)[C@H](C)CO2	-27.5% (inactive)
C[C@@H]1CN([C@H](C)CO)S(=O)(=O)c2ccc(C3=CCCC3)cc2O[C@H]1CN(C)C(=O)Nc1ccc2c(c1)OCO2	-57.4% (inactive)
CCCNC(=O)N1C[C@H](C)[C@@H](OC)CN(C)C(=O)c2ccc(NC(=O)CC)cc2OC[C@@H]1C	52.7% (inactive)
CCCC#Cc1cnc2c(c1)C(=O)N([C@@H](C)CO)C[C@@H](C)[C@@H](CN(C)C(=O)c1ccccc1)O2	-15.9% (inactive)

Compound	activity change
CC(C)(C)[S@@](=O)N1Cc2cc(C(=O)O)nc(-c3cccc(-c4cccc(F)c4)c3)c2[C@H]1CCO	41.4% (inactive)
COc1ccc(NC(=O)Nc2ccc3c(c2)C(=O)N([C@H](C)CO)C[C@H](C)[C@H](CN(C)Cc2ccncc2)OCCCC[C@H](C)O3)cc1	29.4% (inactive)
COc1ccccc1-c1ccc2c(c1)O[C@H](CN(C)S(=O)(=O)c1ccc(C)cc1)[C@@H](C)CN([C@H](C)CO)S2(=O)=O	-80.6% (active)
C[C@H](CO)N1C[C@H](C)[C@@H](CN(C)Cc2ccc(C(=O)Nc3ccccc3N)cc2)Oc2c(NC(=O)C3CC3)cccc2C1=O	-57.7% (inactive)
COc1cccc(CN(C)C[C@H]2OCc3ccccc3-c3c(n(C)c4ccccc34)C(=O)N([C@@H](C)CO)C[C@@H]2C)c1	-62% (inactive)
O=C(c1ccc(F)cc1)N1CC(=O)N2[C@H](C1)[C@@H](c1ccc(C#CC3CC3)cc1)[C@@H]2CO	-8.1% (inactive)
C[C@H]1CCCCO[C@H](CN(C)S(=O)(=O)c2ccc(F)cc2)[C@@H](C)CN([C@@H](C)CO)C(=O)c2cc(NS(=O)(=O)c3cn(C)cn3)ccc2O1	9.89% (inactive)
COc1ccc2c3c([nH]c2c1)[C@H](CO)N(Cc1cccc(F)c1)CC31CCN(CC2CC2)CC1	-83.2% (active)
CCCNC(=O)N(C)C[C@H]1Oc2ncc(-c3ccc(F)cc3)cc2C(=O)N([C@H](C)CO)C[C@H]1C	0.175% (inactive)
COc1ccc2c3c([nH]c2c1)[C@H](CO)N(C(=O)Nc1ccc(F)cc1)CC31CCN(C(=O)c2ccccn2)CC1	-79.3% (inactive)
C[C@@H]1CCCCO[C@@H](CN(C)C(=O)Nc2ccccc2)[C@@H](C)CN([C@H](C)CO)C(=O)c2cc(NC(=O)Nc3ccc(F)cc3)ccc2O1	24.9% (inactive)
CCS(=O)(=O)Nc1ccc2c(c1)C(=O)N(C)[C@@H]1CC[C@H](CC(=O)N3CCCCC3)O[C@@H]1CO2	6.13% (inactive)
C[C@@H]1CN([C@@H](C)CO)C(=O)Cc2cc(NC(=O)CCCN(C)C)ccc2O[C@@H]1CN(C)Cc1ccc(-c2ccccc2)cc1	-71.2% (inactive)
COc1ccc(-c2cnc3c(c2)C(=O)N([C@H](C)CO)C[C@@H](C)[C@H](CN(C)C(=O)Cc2ccncc2)O3)cc1	-84.6% (active)
CCCNC(=O)N1[C@H](CO)[C@H](c2ccccc2)[C@H]1CNC(=O)C1CCCCC1	6.57% (inactive)
COCC(=O)N1CC2(C1)CN(Cc1ccccc1F)[C@@H](CO)c1[nH]c3cc(OC)ccc3c12	-88.4% (active)
CCCN(C)C[C@H]1Oc2cc(C#CCC(C)C)ccc2S(=O)(=O)N([C@H](C)CO)C[C@H]1C	-26.1% (inactive)
CC(C)(C)[S@@](=O)N1Cc2cc(C(=O)N3CCCCC3)nc(-c3cccc(-c4cccc(C#N)c4)c3)c2[C@H]1CCO	-13.7% (inactive)
Cc1ccccc1-c1ccc2c(c1)O[C@H](CN(C)Cc1ccc(C(=O)O)cc1)[C@@H](C)CN([C@H](C)CO)S2(=O)=O	-8.07% (inactive)
C[C@@H]1CN([C@H](C)CO)S(=O)(=O)c2ccc(C#CC3CC3)cc2O[C@H]1CN(C)Cc1ccccc1F	-16.8% (inactive)
O=C(C[C@H]1CC[C@@H]2[C@H](COC[C@@H](O)CN2Cc2cc(F)cc(F)c2)O1)NC1CCC1	-26.6% (inactive)

Compound	activity change
COc1cccc(-c2ccc([C@@H]3[C@@H](CO)N(C(=O)c4ccccn4)[C@H]3C#N)cc2)c1	-11.6% (inactive)
C[C@@H]1CN([C@@H](C)CO)C(=O)c2cc(NS(=O)(=O)c3ccccc3)ccc2O[C@@H]1CN(C)Cc1ccc(C(=O)Nc2ccccc2N)cc1	-83.2% (active)
COc1ccc2c3c([nH]c2c1)[C@@H](CO)N(Cc1nccs1)CC31CCN(C(=O)C2CCCC2)CC1	-74.5% (inactive)
COc1ccc(CN(C)C[C@@H]2OCCCC[C@@H](C)Oc3ccc(NC(=O)Nc4ccc(OC)cc4)cc3C(=O)N([C@@H](C)CO)C[C@@H]2C)cc1	-76.5% (inactive)
C[C@H](CO)N1C[C@H](C)[C@@H](CN(C)Cc2cccc(F)c2)Oc2cc(C#CC3CC3)ccc2S1(=O)=O	-15.8% (inactive)
CC(C)NC(=O)Nc1ccc2c(c1)C(=O)N([C@@H](C)CO)C[C@@H](C)[C@@H](CN(C)C(=O)Nc1ccc(C(F)(F)F)cc1)OCCCC[C@H](C)O2	-63.3% (inactive)
CO[C@H]1CN(C)C(=O)c2cc(NC(=O)Nc3ccc4c(c3)OCO4)ccc2OC[C@@H](C)NC[C@@H]1C	-43.8% (inactive)
C[C@@H]1CN([C@H](C)CO)C(=O)Cc2cc(NC(=O)Nc3ccccc3)ccc2O[C@@H]1CN(C)Cc1ccc(C(F)(F)F)cc1	2.2% (inactive)
C[C@H]1CN([C@@H](C)CO)C(=O)c2cc(-c3ccncc3)cnc2O[C@@H]1CN(C)C(=O)C1CCCCC1	-1.12% (inactive)
C[C@H]1CN([C@@H](C)CO)C(=O)c2cccc(NC(=O)CCCCCC(=O)Nc3ccccc3N)c2O[C@@H]1CN(C)S(=O)(=O)c1cn(C)cn1	22.6% (inactive)
C[C@@H]1CN([C@@H](C)CO)C(=O)c2c(c3ccccc3n2C)-c2ccccc2CO[C@@H]1CN(C)S(=O)(=O)CC(F)(F)F	20.5% (inactive)
O=C(NC1CCCCC1)N[C@H]1CC[C@H](CCNS(=O)(=O)c2ccc(F)cc2)O[C@H]1CO	24.8% (inactive)
COc1ccc2c3c(n(C)c2c1)[C@@H](CO)N(C(=O)NC1CCCC1)CC31CCN(C(C)=O)CC1	-2.48% (inactive)
COCC(=O)Nc1ccc2c(c1)C(=O)N(C)[C@@H]1CC[C@@H](CC(=O)NCc3cccc(F)c3)O[C@@H]1CO2	5.24% (inactive)
Cc1ccc(S(=O)(=O)Nc2ccc3c(c2)C(=O)N([C@H](C)CO)C[C@H](C)[C@H](CN(C)C(=O)Nc2ccc4c(c2)OCO4)OCCCC[C@@H](C)O3)cc1	4.19% (inactive)
C[C@H](CO)N1C[C@H](C)[C@@H](CN(C)C(=O)c2ccncc2)Oc2cc(C3=CCCCC3)ccc2S1(=O)=O	-11.8% (inactive)
COc1ccccc1-c1ccc2c(c1)O[C@@H](CN(C)C)[C@H](C)CN([C@H](C)CO)S2(=O)=O	-28.9% (inactive)
Cc1ccccc1S(=O)(=O)N1CC(=O)N2[C@H](CO)[C@H](c3ccc(C#CC4CC4)cc3)[C@@H]2C1	-84.8% (active)
C[C@H](CO)N1C[C@H](C)[C@H](CN(C)Cc2ccc(Oc3ccccc3)cc2)Oc2c(NC(=O)CCCCCC(=O)Nc3ccccc3N)cccc2C1=O	-92.5% (active)
C[C@@H]1CN([C@@H](C)CO)C(=O)c2cccc(NC(=O)Nc3ccc(F)cc3)c2O[C@H]1CN(C)C(=O)Nc1ccc(F)cc1	-7.48% (inactive)
c1ccc(-c2ccc(C3[C@@H]4CN(Cc5cccnc5)C[C@H]3N4)cc2)cc1 (stereo partly drawn)	-91.7% (active) and -72.1% (inactive)
